Experimental findings from PubChem BioAssay are described below.

The target in the first experiment is Tumor necrosis factor receptor superfamily member 10B (Homo sapiens) (UniProt O14763). The experiment in a line: viability loss of caspase-8 NB7 cells with TRAIL – with/without TRAIL, luminescence panel, confirmation (AID 651596). The note with it: NB7 neuroblastoma + caspase-8, TRAIL sensitization, NB7 Caspase-8, with TRAIL, mean of runs, at 10 µM, stronger effect = higher value.
Sequence of Tumor necrosis factor receptor superfamily member 10B (Homo sapiens) (O14763 whole entry, looked up): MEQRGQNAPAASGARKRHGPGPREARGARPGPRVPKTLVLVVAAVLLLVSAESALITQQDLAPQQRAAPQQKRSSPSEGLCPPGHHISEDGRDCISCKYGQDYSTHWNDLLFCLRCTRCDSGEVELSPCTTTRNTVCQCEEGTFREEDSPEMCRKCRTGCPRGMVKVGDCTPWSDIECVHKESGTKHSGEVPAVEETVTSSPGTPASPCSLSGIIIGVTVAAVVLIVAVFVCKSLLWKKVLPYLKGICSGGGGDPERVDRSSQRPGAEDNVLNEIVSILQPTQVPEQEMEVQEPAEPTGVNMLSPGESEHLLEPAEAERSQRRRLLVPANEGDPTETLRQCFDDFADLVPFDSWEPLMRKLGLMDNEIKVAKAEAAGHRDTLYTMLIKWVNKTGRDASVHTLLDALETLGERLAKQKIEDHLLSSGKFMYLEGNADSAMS
For `CCSc1ccc(-c2cc(NC=O)c3ncc(-c4cccc(C(=O)NCCN(C)C)c4)n3c2)cc1`, the activity was found to be 50.4%.
Still for that read-out and setting: with `COc1cccc(C=Cc2nccc3ccccc23)c1OC` the figure was 69.2%.
On the same count and under the same terms, the same measure for `OCC1OC(n2ccc3c2ncn2ncnc32)C(O)C1O` (centres undefined): 93.8%.
On the same count and under the same terms, the same measure for `CCOc1ccc(/C=C/C(=O)c2c(O)cc(C)oc2=O)cc1`: 74.8%.
Consider `O=C(/C=C/c1ccc(Cl)cc1Cl)N1CCc2ccccc21`, for which the activity came out at 47.9%.
Regarding `CCOC(=O)c1cn2nc(N3CCCCC3)ccc2n1`, the activity stood at 52.5%.
Still for that read-out and setting: the same measure for `CS(=O)(=O)c1ccc2nc(NC(=O)c3cccc([N+](=O)[O-])c3)sc2c1`: 69.4%; for `Cc1ccc(C(=O)NC2CCCCCCC2)c(Cl)c1`: 62.7%.
The same measure, in the same setting: the same measure for `CC(C)c1ccc(OCc2cccc(C(=O)N/N=C/c3cccnc3)c2)cc1`: 47.6%.
On the same count and under the same terms, with `CCCc1cc(=O)[nH]c(SCC(=O)c2c(N)n(CC(C)C)c(=O)n(C)c2=O)n1` the figure was 80.5%; with `COc1ccc(C(=O)Nc2ccc3ccccc3c2)cc1`, 76.8%; with `COc1ccccc1OCCNC(=O)c1ccc2c(c1)OCCO2`, 41%.
As to `Fc1cccc2sc(Nc3nnc(-c4ccccc4)o3)nc12`, the activity came out at 71%.
In the case of `Cc1ccc(CN=c2c([N+](=O)[O-])nn(-c3cccc(C)c3)n2O)cc1`, the activity worked out at 16.2%.
`NC(=O)c1c(NC(=O)c2cc3ccccc3o2)sc2c1CCC2`: the activity amounted to 56%.
Same read-out and setting: the same measure for `CN(C(=S)NC(=O)c1ccc(Cl)cc1)C1CCCCC1`: 40.6%.
Still for that read-out and setting: with `Nc1c(-c2ccccc2)cnn1-c1ccccc1` the figure was 44.6%; with `O=C(COC(=O)c1n[nH]c2ccccc12)NC(=O)NC12CC3CC(CC(C3)C1)C2`, 51.5%.
Still for that read-out and setting: the same measure for `Cc1cccc(/C=C/c2nc3ccccc3c(=O)[nH]2)c1`: 61.5%; for `CCc1cc2c(=O)[nH]c(-c3ccccn3)nc2s1`: 35.9%.

System in a further experiment: not listed separately
Described as above. The conditions noted are these: NB7 neuroblastoma + caspase-8, without TRAIL, NB7 Caspase-8, without TRAIL, mean of runs, at 10 µM.
With `Nc1ccccc1C=C1Cc2ccccc2C1=O`, the activity is 50%.
The same measure, in the same setting: with `Nc1ccc(-c2nc3ncccc3o2)c(Cl)c1` the figure was 32.2%.
Take `O=C(/C=C/c1ccc2c(c1)OCO2)Nc1cccnc1`: the activity was 76.2%.
Still for that read-out and setting: the same measure for `CCOC(=O)COc1ccc(-c2nnc(-c3ccccc3)o2)cc1`: 33.8%; for `O=C(NC(=S)Nc1nc2ccc(F)cc2s1)c1ccco1`: 77.4%; for `C/C=C/c1ccc(OCCCNC2CCCC2)c(OC)c1`: -12.4%.
On to `CC(=O)c1ccc(NC(=O)Nc2ccccc2)cc1`, for which the activity is 68.3%.
As to `COc1ccc(C=C2OC(=O)C(C(C)=O)=C2O)cc1`, the activity is 89%.
Same read-out and setting: with `COc1ccccc1-c1nc(-c2ccccn2)no1` the figure was 72.7%.
Same read-out and setting: the same measure for `Cc1ccc(NC(=S)c2nc3ccccc3s2)cc1`: 33.8%; for `C/C(=N\Nc1nc2ccccc2[nH]1)c1ccccn1`: 68.5%.
`CCS(=O)(=O)c1ncc(Cl)c(C(=O)Nc2ccc(C)cc2)n1`: the activity was determined as 86.8%.
On the same count and under the same terms, the same measure for `Cc1cccc(NS(=O)(=O)c2ccc3c(c2)Cc2cc(S(=O)(=O)Nc4cccc(C)c4C)ccc2-3)c1C`: 77.5%; for `Cc1[nH]cnc1C(=O)N/N=C/c1c(Cl)cccc1Cl`: 57.6%.
Regarding `O=[N+]([O-])c1c(Nc2cccc(O)c2)cc(Cl)c2nonc12`, the activity was 99.5%.
For `O=C(/C=C/C(Cl)(Cl)Cl)Nc1ccc(Cl)cc1`, the activity came to 98.9%.
The same measure, in the same setting: the same measure for `Cc1ccc(-c2nc(N/N=C/c3cccc([N+](=O)[O-])c3)c3ccccc3n2)cc1`: 63.5%; for `CC(C)(C)c1ccc(-c2noc(CCC(=O)N3CCOCC3)n2)cc1`: 64.2%; for `COc1ccc(/C=C2\Oc3ccccc3C2=O)cc1`: 74.3%.
For the molecule `CC(C)C(=O)Nc1ccc2nn(-c3ccccc3)nc2c1`, the activity is 55%.
Take `CCSc1ccc(-c2cc(NC=O)c3ncc(-c4cccc(C(=O)NCCN(C)C)c4)n3c2)cc1`: the activity was found to be 87.7%.
Still for that read-out and setting: the same measure for `COc1cccc(C=Cc2nccc3ccccc23)c1OC`: 67.1%.
Consider `OCC1OC(n2ccc3c2ncn2ncnc32)C(O)C1O` (centres undefined), for which the activity is 95.3%.
Still for that read-out and setting: with `CCOc1ccc(/C=C/C(=O)c2c(O)cc(C)oc2=O)cc1` the figure was 77.8%.
Still for that read-out and setting: with `O=C(/C=C/c1ccc(Cl)cc1Cl)N1CCc2ccccc21` the figure was 51.4%; with `CCOC(=O)c1cn2nc(N3CCCCC3)ccc2n1`, 72.9%.
Same read-out and setting: with `CS(=O)(=O)c1ccc2nc(NC(=O)c3cccc([N+](=O)[O-])c3)sc2c1` the figure was 71.3%.
Regarding `Cc1ccc(C(=O)NC2CCCCCCC2)c(Cl)c1`, the activity worked out at 53.6%.
Turning to `CC(C)c1ccc(OCc2cccc(C(=O)N/N=C/c3cccnc3)c2)cc1`, the activity worked out at 45.3%.
Still for that read-out and setting: the same measure for `CCCc1cc(=O)[nH]c(SCC(=O)c2c(N)n(CC(C)C)c(=O)n(C)c2=O)n1`: 83.7%; for `COc1ccc(C(=O)Nc2ccc3ccccc3c2)cc1`: 74.5%; for `COc1ccccc1OCCNC(=O)c1ccc2c(c1)OCCO2`: 45.9%.
Same read-out and setting: the same measure for `Fc1cccc2sc(Nc3nnc(-c4ccccc4)o3)nc12`: 73%.
Same read-out and setting: with `Cc1ccc(CN=c2c([N+](=O)[O-])nn(-c3cccc(C)c3)n2O)cc1` the figure was 24.7%.
